The text below walks through data of PubChem BioAssay (NCI).

Holding throughout (assay): NCI-60 one-dose screen, 48 h (100 = growth as untreated, 0 = no growth, -100 = all killed)
In one experiment the test system is RPMI-8226 leukemia. The settings on record: 10 µM.
For a further experiment, the system named is OVCAR-8 ovarian. Particulars: 10 µM.
In another experiment the test system is OVCAR-5 ovarian. The settings on record: 10 µM.
The test system of a further experiment is OVCAR-4 ovarian. Particulars: 10 µM.
Another experiment has as its system SK-OV-3 ovarian. Particulars: 10 µM.
The test system of another experiment is OVCAR-3 ovarian. The settings on record: 10 µM.
Another experiment has as its system HS 578T breast. Particulars: 10 µM.
In a further experiment the test system is NCI/ADR-RES ovarian. The settings on record: 10 µM.
The test system of the next experiment is T-47D breast. Particulars: 10 µM.
In another experiment the test system is BT-549 breast. The settings on record: 10 µM.
A further experiment deals with MDA-MB-435 melanoma. Particulars: 10 µM.
The subject of the next experiment is SW-620 colon. The settings on record: 10 µM.
Another experiment concerns MCF7 breast. The settings on record: 10 µM unless noted.
In the next experiment the test system is HCT-116 colon. The settings on record: 10 µM.
Another experiment concerns HCC-2998 colon. Particulars: 10 µM.
The test system of another experiment is KM12 colon. Particulars: 10 µM.
Another experiment deals with IGROV1 ovarian. The settings on record: 10 µM.

About 83,000 compounds went through this panel and 20% of them were active in at least one assay; those are over-represented in the sample as a whole.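 A percent growth of 40 corresponds to 60% growth inhibition; 0 means no net growth; -100 means all cells died. Active threshold: below 10.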 Unmarked numbers belong to inactive results. Activity calls are given as the source filed them.

As for `CC(C)=NNC(N)=S`, the growth in the experiment with RPMI-8226 leukemia was 67.8%; with OVCAR-8 ovarian, 72.4%; in the experiment on OVCAR-5 ovarian, 89%; in the experiment with OVCAR-4 ovarian, 59.4%; in the experiment with SK-OV-3 ovarian, 115%; in the experiment with OVCAR-3 ovarian, 37.2%. Further, the growth with HS 578T breast was 84.3%; in the experiment with NCI/ADR-RES ovarian it was 47.3%; with T-47D breast it was 44.1%; with BT-549 breast it was 88.3%; in the experiment with MDA-MB-435 melanoma, 80.2%; in the experiment with SW-620 colon it was 68.7%. Moreover, the growth is 7% (active) with MCF7 breast, 21.4% in the experiment with HCT-116 colon, 105% in the experiment on HCC-2998 colon and 94.9% with KM12 colon.
On to `CN(C)c1ccc2oc(=O)c3ccccc3c2c1`, for which the growth is 74.1% in the experiment with RPMI-8226 leukemia; 104% in the experiment with OVCAR-8 ovarian; 91.9% in the experiment with OVCAR-5 ovarian; 69.2% in the experiment with OVCAR-4 ovarian; 101% in the experiment with SK-OV-3 ovarian; 95.3% in the experiment on IGROV1 ovarian. The growth was 103% in the experiment with OVCAR-3 ovarian; 94.9% with NCI/ADR-RES ovarian; 96.1% in the experiment on T-47D breast; 40.3% in the experiment on BT-549 breast; 109% with MDA-MB-435 melanoma; 85.2% in the experiment with SW-620 colon. Moreover, the growth was 72.9% in the experiment on MCF7 breast, 83.2% in the experiment with HCT-116 colon and 88.5% in the experiment on HCC-2998 colon.
With `COc1cccc(Sc2ccc([N+](=O)[O-])c3no[n+]([O-])c23)c1`, the growth with RPMI-8226 leukemia is 6.99% (active); with OVCAR-8 ovarian it was 53%; in the experiment on OVCAR-5 ovarian, 60.2%; in the experiment on OVCAR-4 ovarian, 67.5%; in the experiment with SK-OV-3 ovarian, 77.9%; in the experiment with OVCAR-3 ovarian, -61.9% (active). Also, the growth is 67.9% with HS 578T breast; 42.5% in the experiment on NCI/ADR-RES ovarian; 40.2% in the experiment with T-47D breast; 46.8% in the experiment on BT-549 breast; 64.4% in the experiment on MDA-MB-435 melanoma; -0.655% (active) in the experiment with SW-620 colon. The growth is 39% with MCF7 breast, -91.4% (active) with HCT-116 colon, 55.4% in the experiment with HCC-2998 colon and 92.3% in the experiment on KM12 colon.
For `COc1ccc(C2OC(N)=C(O)C2=O)cc1OC` (stereo unspecified), the growth in the experiment on RPMI-8226 leukemia is 104%; with OVCAR-8 ovarian it was 105%; with OVCAR-5 ovarian, 96.7%; in the experiment with OVCAR-4 ovarian, 103%; with SK-OV-3 ovarian, 99.5%; in the experiment on IGROV1 ovarian it was 106%. Besides, the growth with OVCAR-3 ovarian is 114%; in the experiment with HS 578T breast it was 70.1%; in the experiment on NCI/ADR-RES ovarian, 103%; in the experiment on MDA-MB-435 melanoma, 110%; in the experiment with SW-620 colon, 103%; with MCF7 breast it was 93.8%. For the same compound, the growth is 99.7% in the experiment with HCT-116 colon, 107% in the experiment on HCC-2998 colon and 109% with KM12 colon.
For `Nc1nc2c(c(-c3nc(N)nc4c3CCc3ccccc3-4)n1)CCc1ccccc1-2`, the growth in the experiment with RPMI-8226 leukemia was 105%; with OVCAR-8 ovarian, 56.8%; in the experiment with OVCAR-5 ovarian, 113%; in the experiment with OVCAR-4 ovarian it was 101%; with SK-OV-3 ovarian it was 87.2%; in the experiment on IGROV1 ovarian, 109%. Further, the growth with OVCAR-3 ovarian is 115%; in the experiment on HS 578T breast, 80.3%; in the experiment on NCI/ADR-RES ovarian it was 101%; in the experiment with BT-549 breast, 109%; in the experiment on MDA-MB-435 melanoma it was 109%; in the experiment on SW-620 colon it was 101%. Also, the growth was 95.4% with MCF7 breast, 105% in the experiment on HCT-116 colon, 114% in the experiment on HCC-2998 colon and 105% in the experiment on KM12 colon.
On to `CC1(C)S(=O)(=O)OCCOS1(=O)=O`, for which the growth is 104% in the experiment on RPMI-8226 leukemia; 99.2% with OVCAR-8 ovarian; 110% in the experiment with OVCAR-5 ovarian; 102% with OVCAR-4 ovarian; 111% in the experiment with SK-OV-3 ovarian; 108% with IGROV1 ovarian. Further, the growth with OVCAR-3 ovarian is 110%; in the experiment on HS 578T breast, 106%; with NCI/ADR-RES ovarian, 103%; in the experiment with BT-549 breast, 100%; in the experiment with MDA-MB-435 melanoma it was 103%; in the experiment with SW-620 colon, 101%. The growth in the experiment on MCF7 breast was 97.1%; with HCT-116 colon, 94.6%; in the experiment with HCC-2998 colon, 113%; with KM12 colon it was 106%.
For `COc1ccc2c(NCCCCCCCCNc3c4ccccc4nc4cc(OC)ccc34)c3ccccc3nc2c1`, the growth was -60.3% (active) in the experiment with RPMI-8226 leukemia; -42.6% (active) in the experiment with OVCAR-8 ovarian; -91.8% (active) with OVCAR-5 ovarian; -96.6% (active) with OVCAR-4 ovarian; -100% (active) with SK-OV-3 ovarian; -100% (active) with OVCAR-3 ovarian. In addition, the growth in the experiment with HS 578T breast was -45.9% (active); in the experiment with NCI/ADR-RES ovarian, 9.56% (active); in the experiment with T-47D breast it was -74.6% (active); in the experiment on BT-549 breast, -95.9% (active); with MDA-MB-435 melanoma, -100% (active); in the experiment on SW-620 colon, -100% (active). Also, the growth with MCF7 breast, with HCT-116 colon, in the experiment with HCC-2998 colon and with KM12 colon was -100% (active) in each case.
For the compound `COc1ccc2c(c1)CCc1c-2n[nH]c1-c1[nH]nc2c1CCc1cc(OC)ccc1-2`, the growth is 61.2% in the experiment with RPMI-8226 leukemia; 84.7% in the experiment with OVCAR-8 ovarian; 89.6% with OVCAR-5 ovarian; 77.3% with OVCAR-4 ovarian; 77% in the experiment on SK-OV-3 ovarian; 62.4% with IGROV1 ovarian. The growth is 41.3% in the experiment with OVCAR-3 ovarian; 48.7% in the experiment with HS 578T breast; 33.9% with NCI/ADR-RES ovarian; 54.6% in the experiment on BT-549 breast; 45% in the experiment on SW-620 colon; 12.6% in the experiment with MCF7 breast. Also, the growth with HCT-116 colon is 32.4%; in the experiment on HCC-2998 colon, 80.9%; with KM12 colon it was 47.6%.
Turning to `COC(=O)CCCCC1=CCC2C(=O)C=C(O)C2C1` (stereo unspecified), the growth in the experiment on RPMI-8226 leukemia was 100%; with OVCAR-8 ovarian, 98%; in the experiment on OVCAR-5 ovarian it was 107%; with OVCAR-4 ovarian, 103%; in the experiment with SK-OV-3 ovarian, 98.6%; in the experiment with IGROV1 ovarian it was 103%. Further, the growth is 108% with HS 578T breast; 103% in the experiment with NCI/ADR-RES ovarian; 98.9% with T-47D breast; 98.7% with BT-549 breast; 110% with MDA-MB-435 melanoma; 106% in the experiment on SW-620 colon. The growth in the experiment on MCF7 breast is 94.9%; in the experiment with HCT-116 colon it was 102%; with HCC-2998 colon, 132%.
Regarding `O=C(NCc1ccco1)Nc1c(Cl)cc(Cl)cc1Cl`, the growth in the experiment with RPMI-8226 leukemia was 100%; in the experiment with OVCAR-8 ovarian, 101%; in the experiment with OVCAR-5 ovarian, 97.7%; in the experiment on OVCAR-4 ovarian, 88.4%; in the experiment with SK-OV-3 ovarian it was 103%; in the experiment on IGROV1 ovarian, 105%. Further, the growth was 112% in the experiment on OVCAR-3 ovarian; 101% in the experiment with NCI/ADR-RES ovarian; 88.6% with T-47D breast; 96.1% with BT-549 breast; 96.5% with MDA-MB-435 melanoma; 102% in the experiment on SW-620 colon. Further, the growth is 92.8% with MCF7 breast, 95.5% with HCT-116 colon, 102% with HCC-2998 colon and 104% in the experiment on KM12 colon.
